# Assay results reported in PubChem BioAssay (NCI).
# The panel holds about 83,000 compounds, 20% with a hit somewhere; the sample as a whole holds those more often.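 48-hour exposure, single concentration, 96-well plates; percent growth endpoint where 0 means no net growth. Active: below 10.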 Values without a mark were called inactive. Active and inactive are the calls of the source.
# Key:
# Test in all cases: NCI-60 one-dose screen, 48 h (100 = growth as untreated, 0 = no growth, -100 = all killed)
# Details in all cases: 10 µM unless noted
# NCI-H23 lung = tested on: NCI-H23 lung
# NCI-H226 lung = tested on: NCI-H226 lung
# NCI-H322M lung = tested on: NCI-H322M lung
# HOP-62 NSCLC = tested on: HOP-62 NSCLC
# NCI-H460 lung = tested on: NCI-H460 lung
# HOP-92 NSCLC = tested on: HOP-92 NSCLC
# NCI-H522 lung = tested on: NCI-H522 lung
# A549/ATCC NSCLC = tested on: A549/ATCC NSCLC
# 786-0 renal = tested on: 786-0 renal
# COLO 205 colon = tested on: COLO 205 colon
# DU-145 prostate = tested on: DU-145 prostate
# K-562 leukemia = tested on: K-562 leukemia
# MALME-3M melanoma = tested on: MALME-3M melanoma
# MDA-MB-231 breast = tested on: MDA-MB-231 breast
# RXF 393 renal = tested on: RXF 393 renal
# SF-268 CNS = tested on: SF-268 CNS
# SF-295 CNS = tested on: SF-295 CNS
# SF-539 CNS = tested on: SF-539 CNS
# UACC-257 melanoma = tested on: UACC-257 melanoma
# M14 melanoma = tested on: M14 melanoma
SMILES,growth (NCI-H23 lung),growth (NCI-H226 lung) [%],growth (NCI-H322M lung),growth (HOP-62 NSCLC),growth (NCI-H460 lung),growth (HOP-92 NSCLC),growth (NCI-H522 lung),growth (A549/ATCC NSCLC),growth (786-0 renal),growth (COLO 205 colon),growth (DU-145 prostate),growth (K-562 leukemia),growth (MALME-3M melanoma),growth (MDA-MB-231 breast),growth (RXF 393 renal),growth (SF-268 CNS) [%],growth (SF-295 CNS),growth (SF-539 CNS),growth (UACC-257 melanoma),growth (M14 melanoma)
CSc1cccc(NC(=O)Nc2nc3c(C)cccc3s2)c1,90.2%,83.2,102%,87.4%,97.6%,86.6%,77.6%,95.1%,96.2%,120%,114%,89.8%,93.5%,116%,104%,104,97.3%,89.3%,98.7%,98%
CN1CCN(/C=C2\CC(C(=O)NCc3ccc(Cl)cc3Cl)NC2=O)CC1 (stereo not given),99.5%,85.7,104%,108%,104%,98.8%,98.3%,94.2%,116%,116%,108%,95.7%,98.6%,104%,103%,97.9,110%,102%,93.2%,110%
CC(=O)Nc1ccc2c(c1)Cc1cc(F)ccc1-2,90.8%,99.2,86.9%,84.8%,106%,93.4%,73.7%,92.5%,98%,124%,96.4%,91.4%,104%,101%,117%,80.7,101%,97%,99.7%,110%
COc1cc(C2=NNC(c3ccc(N(C)C)cc3)C2)cc(OC)c1OC (stereo not given),36.1%,62.2,46.2%,36.4%,10.5%,29.2%,-6.25% (active),24.5%,23%,5.74% (active),3.51% (active),-9.17% (active),83.7%,31.9%,-31.7% (active),55.7,30.3%,-39.2% (active),62.6%,21.7%
C#CCN1C(=O)c2ccccc2N(CC#C)C12CCN(Cc1cn(CC(=O)Nc3ccccc3C(N)=O)nn1)CC2,78.4%,83.2,85%,104%,89.7%,107%,67.7%,92.3%,81.1%,99.9%,98.7%,92.4%,102%,89.9%,90.5%,91.7,85.5%,91.5%,103%,89.3%
COc1cc(-c2csc(NC(=O)Nc3cc(Cl)cc(Cl)c3)n2)cc(OC)c1OC,23.7%,27.5,-42.1% (active),-64.8% (active),-61.6% (active),-14.3% (active),37.5%,-45.9% (active),-29.2% (active),5.56% (active),-15.6% (active),32.4%,-31.5% (active),-14.5% (active),15.6%,27.7,-46.1% (active),46.4%,56.7%,-6.33% (active)
O=C(Nc1cccc(-c2cccc(F)c2)c1)C1CCN(Cc2cccc3cccnc23)CC1,69.2%,71.5,78.2%,63.8%,37%,44.2%,47.3%,71.9%,47.5%,-81% (active),72%,-37.6% (active),-50% (active),37.8%,68.6%,56.8,56.1%,69.5%,-2.39% (active),-54% (active)
Nc1ccc2c(c1)C(=O)C(=O)c1c-2nc2ccccn12,-42.8% (active),13.3,-6.65% (active),-2.15% (active),0.968% (active),-21.4% (active),17.5%,-45.4% (active),71.4%,-49.2% (active),-91.1% (active),1.75% (active),-98.7% (active),-7.84% (active),29%,26.6,-67.6% (active),-32.9% (active),-67.9% (active),-91.1% (active)
